Results published in the supplement of paper PMC12636033.
± gives the standard deviation of the averaged measurements. Over roughly 33,000 sequences, “E-score (rank enrichment, -0.5 to 0.5)” has its median near -0.0028; the highest 2% begin near 0.23. For the sample, the highest values were picked, then their nearest neighbours and some sequences at random.

System: 2Sb-muMax20 (muMax20 with two 1,3-bis(methyl)benzene Cys staples, A13C/A17C and Q88C/A92C, C-terminal Lys)
Assay: PBM 8-mer E-score (E-score (rank enrichment, -0.5 to 0.5)); higher = stronger preferential binding
Method: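 Protein binding microarray (universal PBM chip covering all 10-mers in fixed probe flanks) with chemically synthesized human Max(13-93) bHLH-LZ analogs (not full-length Max) bearing noncanonical residues (hArg, Tha, Aib, Nle at 65) and aromatic Cys staples. Read-out per 8-mer (and its reverse complement): E-score (rank-based enrichment, -0.5 to 0.5) and Z-score of median probe intensity.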

Row | Sequence | PBM 8-mer E-score
1 | CACGTGGC | 0.317 ± 0.015
2 | ACATGTGC | 0.167 ± 0.0089
3 | CCCATAAG | 0.277 ± 0.06
4 | CTTGTGTA | 0.116 ± 0.033
5 | ACCCCACT | 0.293 ± 0.044
6 | TAATGGGA | 0.147 ± 0.011
7 | CGAATCAA | 0.2677 ± 0.00054
8 | ACCCCCAA | -0.148 ± 0.053
9 | ATATGAAA | 0.268 ± 0.017
10 | CACATACA | 0.0172 ± 0.022
11 | GAAATACA | -0.0423 ± 0.015
12 | CAACCCCA | 0.294 ± 0.051
13 | ATGCGAGG | 0.2342 ± 0.0017
14 | ACTAATAC | 0.188 ± 0.061
15 | CATATGGC | 0.142 ± 0.035
16 | ACCCAAGC | -0.0166 ± 0.044
17 | ACTCCCCA | 0.309 ± 0.0089
18 | GTTCGTAA | -0.00989 ± 0.0088
19 | ATAACACA | 0.236 ± 0.023
20 | ACTACTAG | 0.241 ± 0.027
21 | ATAAGGAT | 0.277 ± 0.0071
22 | CACACTGA | -0.0965 ± 0.055
23 | CGGGATTA | 0.032 ± 0.017
24 | AACTTGGA | 0.0353 ± 0.027
25 | AAAAACAA | 0.158 ± 0.049
26 | ACTTCTTA | 0.125 ± 0.057

Row | Sequence | PBM 8-mer E-score
27 | CATTCGTC | -0.00288 ± 0.012
28 | ATCAGAAT | -0.0334 ± 0.0022
29 | ACCCCTAT | 0.252 ± 0.081
30 | GACCGACC | -0.162 ± 0.012
31 | GCCCCTAA | 0.245 ± 0.038
32 | ATGGGGTG | 0.238 ± 0.0055
33 | CATAAAAG | 0.00379 ± 0.14
34 | CACGAATA | 0.0625 ± 0.022
35 | AAATCCGA | 0.0186 ± 0.034
36 | ATCAAGCA | -0.0166 ± 0.023
37 | TCGGGCAA | -0.0563 ± 0.02
38 | CAAATTCC | 0.117 ± 0.042
39 | ACTGAGAA | -0.135 ± 0.097
40 | CACGAGGA | -0.017 ± 0.031
41 | CTTGATTA | 0.159 ± 0.039
42 | CTACCCCC | -0.0941 ± 0.072
43 | TTCCTCAA | -0.0714 ± 0.003
44 | GACAGAAA | 0.111 ± 0.013
45 | CTCTTAAG | -0.0478 ± 0.022
46 | TCCACAGA | -0.0264 ± 0.053
47 | ATATCCCC | 0.339 ± 0.025
48 | CCTCGACG | -0.141 ± 0.026
49 | ACGATAAA | 0.014 ± 0.017
50 | GAATATTC | 0.166 ± 0.09
51 | GTTTTGCA | 0.0867 ± 0.05
52 | TATAAACA | 0.156 ± 0.011

Row | Sequence | PBM 8-mer E-score
53 | AACCATTG | -0.163 ± 0.044
54 | GGTTTAAC | -0.0252 ± 0.0077
55 | CTAGGGGA | 0.117 ± 0.028
56 | AAACATAC | 0.199 ± 0.015
57 | ATCGTCCG | -0.149 ± 0.027
58 | CATTTATA | 0.137 ± 0.013
59 | AAGTTTAG | 0.193 ± 0.079
60 | CACGGCAC | -0.198 ± 0.045
61 | CGATAGAA | 0.0743 ± 0.02
62 | CATTGGGC | -0.173 ± 0.044
63 | CCCACTCG | -0.168 ± 0.084
64 | TAGTTGAA | 0.23 ± 0.012
65 | GAACCTTA | 0.14 ± 0.038
66 | TGGGTACA | -0.0341 ± 0.055
67 | AAGTGGGG | 0.264 ± 0.032
68 | CTTACACC | -0.035 ± 0.078
69 | ATAGGCAA | 0.248 ± 0.061
70 | ATAAGGAC | -0.0224 ± 0.047
71 | CAAATTCG | 0.000655 ± 0.064
72 | AGCATTGG | -0.0228 ± 0.0039
73 | CTATGCGC | -0.0257 ± 0.0089
74 | TACGTGGA | 0.0786 ± 0.0068
75 | ACCGCCAC | -0.106 ± 0.0018
76 | CTCAATTA | 0.0698 ± 0.043
77 | CTATGCCA | 0.0722 ± 0.02
78 | AGGGGTAA | 0.202 ± 0.014

Row | Sequence | PBM 8-mer E-score
79 | CTTGGGCA | 0.0256 ± 0.03
80 | CGCATTAA | 0.0701 ± 0.0015
81 | AACATAAG | 0.118 ± 0.021
82 | ATATATGA | 0.203 ± 0.014
83 | TACATCGA | 0.106 ± 0.022
84 | ATACTAAC | 0.191 ± 0.016
85 | AACTATAA | 0.102 ± 0.024
86 | GATCTCCC | 0.122 ± 0.056
87 | GACGTGCC | -0.174 ± 0.023
88 | AGACGTGC | -0.124 ± 0.021
89 | AACCCATA | 0.229 ± 0.016
90 | AGCGGTAA | -0.128 ± 0.0078
91 | ATGAAGGA | 0.0372 ± 0.02
92 | CTTCATAC | 0.0955 ± 0.029
93 | AATGAAGT | 0.238 ± 0.026
94 | AGCCTTCA | 0.149 ± 0.085
95 | GCATAACA | 0.251 ± 0.042
96 | TAAGTGTA | -0.00771 ± 0.18
97 | AGAGGCCC | -0.0713 ± 0.025
98 | CGAGAGCA | -0.0422 ± 0.048
99 | CCATACCG | 0.0521 ± 0.016
100 | AATGCTTG | -0.00273 ± 0.049
101 | GATTAATA | 0.258 ± 0.041
102 | CAAGGCAC | 0.0684 ± 0.076
103 | AACAGAAA | 0.0674 ± 0.036
104 | GATGTTTA | 0.12 ± 0.03

Row | Sequence | PBM 8-mer E-score
105 | AGTGTGGC | -0.0951 ± 0.025
106 | CCATAGTA | 0.161 ± 0.049
107 | AACCCCAC | 0.177 ± 0.082
108 | AGGGGCAT | 0.272 ± 0.028
109 | ACTCGGAA | -0.104 ± 0.083
110 | CATGTTGA | 0.257 ± 0.02
111 | CCCCCCAG | -0.319 ± 0.18
112 | AGTCTGAC | -0.0779 ± 0.015
113 | CAACACGC | 0.161 ± 0.065
114 | CTCCTTAA | -0.0933 ± 0.1
115 | GGGTGTAA | 0.0984 ± 0.049
116 | CAATGCTC | -0.0184 ± 0.021
117 | CTGATACA | -0.049 ± 0.059
118 | CCTGAAAC | -0.0931 ± 0.062
119 | ATCAGCCA | -0.0692 ± 0.065
120 | GATTGTAC | 0.051 ± 0.031
121 | ATTTGTTC | 0.15 ± 0.058
122 | AGTTGGGC | 0.0922 ± 0.0035
123 | GCGACATA | -0.0543 ± 0.01
124 | ATACGCAG | -0.0883 ± 0.0056
125 | AATTGGGG | 0.317 ± 0.0083
126 | CACAGCAA | 0.0823 ± 0.098
127 | CTAAGTTA | 0.0294 ± 0.017
128 | CAACGATA | 0.0514 ± 0.023
129 | GGCTTCGA | -0.0528 ± 0.016
130 | AATATATG | 0.3 ± 0.004

Row | Sequence | PBM 8-mer E-score
131 | ACTGGCAG | -0.182 ± 0.042
132 | TATAGGAA | 0.255 ± 0.038
133 | GTGCACAC | -0.0164 ± 0.1
134 | CCTGTTAC | 0.274 ± 0.049
135 | GTGCATTA | 0.0825 ± 0.077
136 | ATACGTTG | 0.11 ± 0.057
137 | GCACCCCC | -0.265 ± 0.028
138 | CTAAAGTA | -0.0474 ± 0.011
139 | TCCATTAA | -0.0453 ± 0.043
140 | AGACAAAA | -0.00983 ± 0.042
141 | GTTTCTGA | 0.0103 ± 0.029
142 | AAGGGCCG | -0.18 ± 0.018
143 | AGAGACCA | 0.0299 ± 0.014
144 | ATTAGGTG | 0.199 ± 0.0049
145 | GATGAATC | 0.06 ± 0.071
146 | GTAAGTTA | 0.0157 ± 0.033
147 | ATCCCCTG | 0.114 ± 0.01
148 | CGCATGCC | 0.141 ± 0.064
149 | AAACGACC | 0.115 ± 0.032
150 | GTAGAAAA | 0.0997 ± 0.012
151 | CGCTAGCA | -0.253 ± 0.03
152 | AGTTATAA | 0.141 ± 0.061
153 | ACAACCAT | 0.266 ± 0.01
154 | CTTAAATA | 0.056 ± 0.014
155 | TACATGTA | 0.238 ± 0.06
156 | GATGATCC | -0.0779 ± 0.039

Row | Sequence | PBM 8-mer E-score
157 | ATTCCAAT | -0.0251 ± 0.027
158 | CGGTATTC | -0.204 ± 0.072
159 | GATATTAA | 0.123 ± 0.014
160 | CCCCACCG | 0.11 ± 0.1
161 | CGTATATA | 0.185 ± 0.0076
162 | GAGCAACC | -0.0186 ± 0.037
163 | CTATTTAA | -0.0132 ± 0.0071
164 | AGTAGGGA | 0.0636 ± 0.013
165 | CATTCATA | 0.264 ± 0.046
166 | TAGCCCCA | 0.35 ± 0.014
167 | GCGCGCGC | 0.3223 ± 0.00078
168 | AATAATGC | 0.213 ± 0.083
169 | CGTAACAG | 0.177 ± 0.013
170 | GGGGCGTA | 0.15 ± 0.08
171 | GATCCCCA | 0.153 ± 0.12
172 | AGCCCCCA | -0.192 ± 0.049
173 | GGGGTCAA | 0.109 ± 0.11
174 | ATAAGTTA | 0.241 ± 0.01
175 | AATAAATG | 0.226 ± 0.0099
176 | AGACCCCC | -0.382 ± 0.044
